Growth data for twelve compounds are collected here from PubChem BioAssay (NCI).

Each structure is given as a SMILES string. This is part of a sample that, as a whole, favours compounds with a hit. Of some 83,000 tested, about 20% had one in any assay.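 Activity criterion: percent growth below 10, measured after cells in 96-well plates were exposed to a single compound concentration for 48 hours.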 Values without a mark were called inactive. The source made the active and inactive calls.

What all share (assay): NCI-60 one-dose screen, 48 h (100 = growth as untreated, 0 = no growth, -100 = all killed)
What all share (conditions): 10 µM

Test [1] relates to HCT-15 colon.
The test system of test [2] is HT29 colon.
The test system of test [3] is SNB-75 CNS.
The test system of test [4] is SNB-19 CNS.
For test [5], the system named is U251 CNS.
The subject of test [6] is PC-3 prostate.
Test [7] concerns SK-MEL-5 melanoma.
Test [8] deals with UACC-62 melanoma.
The test system of test [9] is LOX IMVI melanoma.
In test [10] the test system is SK-MEL-2 melanoma.
For test [11], the system named is EKVX NSCLC.
The test system of test [12] is SN12C renal.
Test [13] deals with UO-31 renal.
The subject of test [14] is TK-10 renal.
Test [15] concerns ACHN renal.
The subject of test [16] is CAKI-1 renal.
For test [17], the system named is A498 renal.
The test system of test [18] is CCRF-CEM leukemia.
Test [19] has as its system MOLT-4 leukemia.
Test [20] relates to SK-MEL-28 melanoma.

Take `O=C(CNc1nc(-c2ccccc2)cs1)Nc1ccc(Cl)cc1`: the growth was -85.4% (active) in test [1]; -51% (active) in [2]; -44.9% (active) in test [3]; -100% (active) in [4]; -87.3% (active) in [5]; -40% (active) in [6]. The growth in test [7] was -96.9% (active); in test [8] it was -92.4% (active); in test [9], -90.5% (active); in test [10], -84.1% (active); in test [11], -95.3% (active); in test [12], -97.2% (active). For the same compound, the growth in [13] is -99.8% (active); in test [14], -93.9% (active); in test [15] it was -100% (active); in test [16] it was -82.4% (active); in test [17], -93.4% (active); in test [18], 12.3%. Besides, in test [19], the growth was -26.5% (active).

Take `COc1ccc(N(C)c2cc(C#N)nc3ccccc23)cc1/C=C/C(=O)NO`: the growth in [1] is -59.4% (active); in test [2], -19.5% (active); in [3], -24.6% (active); in test [4], -44.5% (active); in test [5], -51% (active); in test [6] it was -9.99% (active). Also, the growth was -67.5% (active) in test [7]; -72.2% (active) in [8]; -97.6% (active) in test [9]; -80% (active) in test [10]; -54.6% (active) in test [11]; -51.4% (active) in test [12]. The growth in [13] is -55.3% (active); in test [14], 23.7%; in test [15], -22.2% (active); in test [16] it was -19.2% (active); in test [17], 16.2%; in test [18] it was 9.09% (active). The growth in test [19] is -3.71% (active).

As for `CCCCSc1nc(Nc2ccc(/C(C)=N/NC(N)=S)cc2)c(C#N)c(-c2ccc(F)cc2)n1`, the growth in [1] was 62.7%; in test [2] it was 60.3%; in [3] it was 53.5%; in test [4], 20.7%; in [5], 7.7% (active); in test [6], 28.6%. For the same compound, the growth in [7] was 75%; in test [8] it was 49.3%; in [9], 6.74% (active); in test [10] it was 72.9%; in test [11], 57.5%; in [12] it was 29.2%. For the same compound, the growth in [13] was 19.6%; in [14], 46%; in [15] it was 14.5%; in test [16], 45.2%; in test [17] it was 63.1%; in test [18] it was 55.3%. The growth in test [19] was 63.6%.

With `CCCCCCCCCCCCCCCCCCCC(=O)NCCc1c[nH]c2ccc(O)cc12`, the growth in test [1] is 96.2%; in test [2] it was 121%; in test [3], 129%; in test [4] it was 104%; in test [5], 99%; in [6], 73.4%. Further, the growth in test [7] is 110%; in test [8], 99.7%; in [9] it was 76.7%; in [10], 107%; in test [11] it was 101%; in [12], 84.9%. Further, the growth in [13] was 71.9%; in test [14], 118%; in test [15], 98.8%; in [16], 105%; in [17], 118%; in test [19] it was 71.2%.

Take `CN1CCN(c2ccc(C(=O)/C=C/c3ccc(OC(F)F)cc3)cc2)CC1`: the growth in [1] was -49.1% (active); in test [2] it was 13.4%; in test [3], 73.8%; in [4] it was 47.4%; in [5], -15.6% (active); in test [6], 25.5%. Moreover, the growth was 52.9% in test [7]; 44.6% in test [8]; -100% (active) in test [9]; 111% in test [10]; 80.1% in test [11]; 26.4% in test [12]. Besides, the growth in test [13] was 31.4%; in test [14], 63.8%; in test [15] it was 65.5%; in test [16], 65.8%; in test [17], 51.6%; in test [18] it was 21.9%. Besides, the growth in test [19] is 0.533% (active).

With `Cc1cccc(-c2nc(Nc3ccccc3C(=O)O)c3ccccc3n2)c1`, the growth in test [1] is 14.3%; in test [2] it was 39.7%; in test [3], 55.3%; in test [4], 21.2%; in test [5] it was 26.6%; in test [6], 29.5%. The growth in test [7] is 6.01% (active); in test [8] it was 28%; in test [20], 50%; in [10], 66%; in [11], 21%; in [12] it was 40.7%. In addition, the growth was 31% in [13]; 85.8% in test [14]; 36.4% in test [15]; 52.4% in [16]; 47.6% in [17]; 17.8% in test [18]. Further, in test [19], the growth is 34.3%.

Consider `Cc1ccc2nc3c(nc2c1)c1cc(I)ccc1n3CCN(C)C`, for which the growth in [1] was 10.1%; in [2] it was 14.4%; in test [3] it was 30.6%; in test [4] it was 24.9%; in [5], 24.2%; in test [6], 26%. Besides, the growth in [7] is 48.1%; in [8], 59.1%; in test [20], 11.9%; in test [10], 52.2%; in test [11], 30.9%; in [12], 21.4%. For the same compound, the growth was 8.11% (active) in [13]; 48.9% in [14]; 6.64% (active) in [15]; 8.68% (active) in test [16]; 62.9% in test [17]; 32.7% in test [18]. Further, the growth in test [19] was 10%.

As for `CS(=O)(=O)Nc1ccc(-c2ccc3c(c2)ncn3-c2ccc(NC(=O)Nc3ccc(Br)cc3)cc2)cc1`, the growth in test [1] is 8.63% (active); in test [2], 7.09% (active); in [3] it was 21.4%; in [4] it was 16.6%; in [5], 3.88% (active); in [6], 10.4%. The growth was -86.2% (active) in test [7]; -35.6% (active) in test [8]; 1.1% (active) in test [9]; -52.1% (active) in [10]; 14.2% in test [12]; 2.62% (active) in test [13]. For the same compound, the growth in [14] is 25.7%; in [15], 4.12% (active); in test [16], 2.14% (active); in [17], -17% (active); in test [18], -14.9% (active); in [19], -18.4% (active).

As to `O=c1[nH]c2ccccc2cc1CSc1ccc(Nc2nccc(-c3ccc(Cl)cc3)n2)cc1`, the growth is 8.92% (active) in test [1]; 0.0418% (active) in test [2]; -41.8% (active) in test [3]; -40.3% (active) in [4]; -72.3% (active) in test [5]; 8.58% (active) in test [6]. For the same compound, the growth was 48.2% in [7]; 23.7% in [8]; -79.6% (active) in test [9]; 4.31% (active) in test [10]; -49.6% (active) in test [11]; -47.7% (active) in [12]. For the same compound, the growth was -70.4% (active) in test [13]; -64.2% (active) in test [14]; -89.9% (active) in test [15]; -83.5% (active) in test [16]; -65.3% (active) in test [17]; 57.1% in [18]. In addition, the growth in test [19] was 59.8%.

For the compound `O=C1NC(=NC23CC4CC(CC(C4)C2)C3)N/C1=C\c1ccc2ncoc2c1`, the growth was 0.0072% (active) in test [1]; 4.66% (active) in [2]; -8.6% (active) in test [3]; 6.88% (active) in [4]; 10% in test [5]; 5.37% (active) in test [6]. Besides, the growth was 1.95% (active) in test [7]; -71.4% (active) in [8]; 0.372% (active) in [9]; -92.4% (active) in test [10]; -14% (active) in [11]; 2.78% (active) in test [12]. In addition, the growth in test [13] was 1.68% (active); in [14], 24.2%; in test [15], -10.4% (active); in test [16] it was 7.48% (active); in test [17] it was -5.36% (active); in test [18], -6.48% (active). Besides, in test [19], the growth is 10.6%.

On to `COc1ccc(/C=C/C(=O)c2ccc(S(=O)(=O)NCCNc3nc(Nc4ccc(F)cc4)nc(N(C)C)n3)cc2)cc1`, for which the growth in test [1] is 1.91% (active); in test [2], -46.4% (active); in test [3], 52.6%; in test [4] it was 36.1%; in test [5] it was 20.8%; in test [6] it was 15.7%. In addition, the growth is 21.2% in test [7]; 29.6% in [8]; -55.4% (active) in test [9]; 74.7% in [10]; 34.1% in test [11]; 14.5% in test [12]. Moreover, the growth was 14% in test [13]; 70.3% in test [14]; 16.2% in test [15]; 27.4% in [16]; 47.9% in test [17]; 16% in test [18]. For the same compound, the growth in [19] is 9.26% (active).

Turning to `COC(=O)c1c(C(=O)OC)c2n(c1C)[C@@H]([C@@H](C)[C@H]1CC[C@H]3[C@@H]4CCC5=CC(=O)CC[C@]5(C)[C@H]4CC[C@]13C)SC2`, the growth in [1] is 22.2%; in test [2], 32.9%; in [3], 51.1%; in test [4] it was 54.2%; in [5] it was 38.9%; in [6], 8.05% (active). In addition, the growth in [7] was -87% (active); in [8], 40.6%; in test [20], 43.1%; in [10], 40.2%; in test [11] it was 26.2%; in [12] it was 58%. Besides, the growth in test [13] was 30.1%; in test [14] it was 57.9%; in test [15] it was 46%; in [16] it was -3.55% (active); in [17], 71.8%; in [18] it was 10.2%. In addition, the growth in test [19] was 2.64% (active).
